# Experimental data as given in publication PMC7862700, “An all-to-all approach to the identification of sequence-specific readers for epigenetic DNA modifications on cytosine”.
# Key:
# Test in all cases: DAPPL (digital affinity profiling via proximity ligation, sequencing); 10 mM Tris-HCl pH 7.5, 50 mM NaCl, 1 mM DTT, 4% glycerol, room temperature, 30 min; GST-TFs on glutathione beads, 16-mer random dsDNA library, 0.1% formaldehyde crosslink after washing; high values mean tight binding
# FLI1 = molecular target: T1, FLI1 (Homo sapiens, UniProt Q01543 1-452); conditions: protein: recombinant; tags: N-terminal GST; dsDNA, one strand shown
# T1 sequence: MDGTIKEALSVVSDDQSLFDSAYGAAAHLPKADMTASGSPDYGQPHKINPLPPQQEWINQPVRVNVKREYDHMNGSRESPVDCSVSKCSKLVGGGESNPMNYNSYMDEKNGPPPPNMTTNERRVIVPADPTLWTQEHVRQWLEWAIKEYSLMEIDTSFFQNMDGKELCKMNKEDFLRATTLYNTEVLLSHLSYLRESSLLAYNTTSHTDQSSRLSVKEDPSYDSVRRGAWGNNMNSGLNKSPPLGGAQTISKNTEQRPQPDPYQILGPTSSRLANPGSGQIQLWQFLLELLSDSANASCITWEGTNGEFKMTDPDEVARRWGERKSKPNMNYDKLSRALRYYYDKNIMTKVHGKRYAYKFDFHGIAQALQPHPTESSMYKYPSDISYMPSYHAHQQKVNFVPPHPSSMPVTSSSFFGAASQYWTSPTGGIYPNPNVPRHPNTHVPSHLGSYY
# Procedure, shortened: (§1)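 Sequencing on an Illumina NextSeq500 followed washing, crosslinking with 0.1% formaldehyde, proximity ligation (BsaI/T4 ligase, 1 h, 37 °C) and PCR amplification of pools that had been incubated for 30 min at room temperature with 200 nmole of a random double-stranded 16-mer DNA library in Tris/NaCl/DTT/glycerol buffer. Each pool held DNA-barcoded human transcription factors, expressed in yeast as GST fusions and captured on glutathione beads, plus a tag-only sample. Binding signal is a hexamer's read frequency for a factor divided by its frequency in the tag-only sample.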
# ELK1 = molecular target: T2, ELK1 (Homo sapiens, UniProt P19419 1-428); conditions: protein: recombinant; tags: N-terminal GST; dsDNA, one strand shown
# T2 sequence: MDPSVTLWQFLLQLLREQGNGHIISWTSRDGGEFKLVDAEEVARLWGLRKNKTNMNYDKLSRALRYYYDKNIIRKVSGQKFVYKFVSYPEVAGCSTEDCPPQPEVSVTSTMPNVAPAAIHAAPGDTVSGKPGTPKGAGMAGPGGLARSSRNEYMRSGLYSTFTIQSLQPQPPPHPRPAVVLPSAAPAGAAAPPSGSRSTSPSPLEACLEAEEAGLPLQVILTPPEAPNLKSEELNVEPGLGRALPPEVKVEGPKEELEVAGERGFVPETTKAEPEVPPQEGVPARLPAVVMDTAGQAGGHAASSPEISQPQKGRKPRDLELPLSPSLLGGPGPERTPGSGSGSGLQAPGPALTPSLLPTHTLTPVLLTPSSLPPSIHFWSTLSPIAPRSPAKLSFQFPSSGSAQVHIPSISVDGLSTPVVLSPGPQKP
# Procedure, shortened: as §1
# GABPA = molecular target: T3, GABPA (Homo sapiens, UniProt Q06546 1-454); conditions: protein: recombinant; tags: N-terminal GST; dsDNA, one strand shown
# T3 sequence: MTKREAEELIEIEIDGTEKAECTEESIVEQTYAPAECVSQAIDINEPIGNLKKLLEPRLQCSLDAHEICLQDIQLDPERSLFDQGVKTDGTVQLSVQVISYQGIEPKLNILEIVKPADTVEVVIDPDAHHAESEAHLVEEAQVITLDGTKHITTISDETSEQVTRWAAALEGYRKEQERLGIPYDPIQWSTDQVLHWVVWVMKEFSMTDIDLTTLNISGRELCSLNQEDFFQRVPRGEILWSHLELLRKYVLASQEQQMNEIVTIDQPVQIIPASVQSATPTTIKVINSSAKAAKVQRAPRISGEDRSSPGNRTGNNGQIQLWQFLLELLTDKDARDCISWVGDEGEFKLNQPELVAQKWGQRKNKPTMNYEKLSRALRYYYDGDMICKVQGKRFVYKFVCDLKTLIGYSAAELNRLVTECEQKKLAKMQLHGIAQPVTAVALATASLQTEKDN
# Procedure, shortened: as §1
# ERG = molecular target: T4, ERG (Homo sapiens, UniProt P11308 1-479); conditions: protein: recombinant; tags: N-terminal GST; dsDNA, one strand shown
# T4 sequence: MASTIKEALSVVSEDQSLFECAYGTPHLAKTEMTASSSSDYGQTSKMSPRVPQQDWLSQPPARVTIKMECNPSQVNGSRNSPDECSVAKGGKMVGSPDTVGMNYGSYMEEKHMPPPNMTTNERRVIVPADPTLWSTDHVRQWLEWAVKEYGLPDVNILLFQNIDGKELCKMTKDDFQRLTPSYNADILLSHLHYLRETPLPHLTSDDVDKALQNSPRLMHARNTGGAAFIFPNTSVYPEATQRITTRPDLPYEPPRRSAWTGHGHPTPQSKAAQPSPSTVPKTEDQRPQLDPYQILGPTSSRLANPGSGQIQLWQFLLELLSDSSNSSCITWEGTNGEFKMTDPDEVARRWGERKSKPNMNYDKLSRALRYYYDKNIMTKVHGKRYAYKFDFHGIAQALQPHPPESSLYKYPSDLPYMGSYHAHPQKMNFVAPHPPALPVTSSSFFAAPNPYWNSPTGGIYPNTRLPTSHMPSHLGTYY
# Procedure, shortened: as §1
# ELF1 = ELF1 (Homo sapiens, UniProt P32519 1-619); conditions: protein: recombinant; tags: N-terminal GST; dsDNA, one strand shown
# Procedure, shortened: as §1
# EHF = molecular target: T5, EHF (Homo sapiens, UniProt Q9NZC4 1-300); conditions: protein: recombinant; tags: N-terminal GST; dsDNA, one strand shown
# T5 sequence: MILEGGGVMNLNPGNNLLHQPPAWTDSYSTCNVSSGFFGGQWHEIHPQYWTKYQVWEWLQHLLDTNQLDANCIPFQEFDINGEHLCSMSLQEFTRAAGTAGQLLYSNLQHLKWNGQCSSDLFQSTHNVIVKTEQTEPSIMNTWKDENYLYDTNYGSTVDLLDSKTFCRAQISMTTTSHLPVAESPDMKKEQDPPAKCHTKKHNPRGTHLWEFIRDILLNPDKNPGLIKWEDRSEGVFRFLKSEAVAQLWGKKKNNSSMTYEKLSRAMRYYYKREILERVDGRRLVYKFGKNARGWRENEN
# Procedure, shortened: as §1
# SPI1 = SPI1 (Homo sapiens, UniProt P17947 1-270); conditions: protein: recombinant; tags: N-terminal GST; dsDNA, one strand shown
# Procedure, shortened: as §1
# SPIB = SPIB (Homo sapiens, UniProt Q01892 1-262); conditions: protein: recombinant; tags: N-terminal GST; dsDNA, one strand shown
# Procedure, shortened: as §1
# ELK3 = molecular target: T6, ELK3 (Homo sapiens, UniProt P41970 1-407); conditions: protein: recombinant; tags: N-terminal GST; dsDNA, one strand shown
# T6 sequence: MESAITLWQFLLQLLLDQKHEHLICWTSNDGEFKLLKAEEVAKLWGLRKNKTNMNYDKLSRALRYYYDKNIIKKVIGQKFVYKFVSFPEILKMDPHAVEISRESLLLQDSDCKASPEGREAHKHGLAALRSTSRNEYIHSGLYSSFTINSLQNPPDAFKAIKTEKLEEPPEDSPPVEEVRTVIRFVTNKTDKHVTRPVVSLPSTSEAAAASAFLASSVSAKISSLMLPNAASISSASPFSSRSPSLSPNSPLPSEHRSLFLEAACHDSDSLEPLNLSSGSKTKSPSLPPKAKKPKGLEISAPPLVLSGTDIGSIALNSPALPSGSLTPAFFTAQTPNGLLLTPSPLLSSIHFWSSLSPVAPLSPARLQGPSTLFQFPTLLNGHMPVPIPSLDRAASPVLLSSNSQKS
# Procedure, shortened: as §1
# FEV = molecular target: T7, FEV (Homo sapiens, UniProt Q99581 1-238); conditions: protein: recombinant; tags: N-terminal GST; dsDNA, one strand shown
# T7 sequence: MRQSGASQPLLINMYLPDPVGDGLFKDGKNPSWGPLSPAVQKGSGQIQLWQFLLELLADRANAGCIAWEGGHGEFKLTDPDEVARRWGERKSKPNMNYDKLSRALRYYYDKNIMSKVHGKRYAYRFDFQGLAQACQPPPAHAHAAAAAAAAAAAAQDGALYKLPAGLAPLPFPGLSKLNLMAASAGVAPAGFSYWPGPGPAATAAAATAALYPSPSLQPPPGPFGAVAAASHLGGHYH
# Procedure, shortened: as §1
# ETV5 = ETV5 (Homo sapiens, UniProt P41161 1-510); conditions: protein: recombinant; tags: N-terminal GST; dsDNA, one strand shown
# Procedure, shortened: as §1
# HSF1 = HSF1 (Homo sapiens, UniProt Q00613 1-529); conditions: protein: recombinant; tags: N-terminal GST; chain copies: 3; dsDNA, one strand shown
# Procedure, shortened: as §1
# SPIC = molecular target: T8, SPIC (Homo sapiens, UniProt Q8N5J4 1-248); conditions: protein: recombinant; tags: N-terminal GST; dsDNA, one strand shown
# T8 sequence: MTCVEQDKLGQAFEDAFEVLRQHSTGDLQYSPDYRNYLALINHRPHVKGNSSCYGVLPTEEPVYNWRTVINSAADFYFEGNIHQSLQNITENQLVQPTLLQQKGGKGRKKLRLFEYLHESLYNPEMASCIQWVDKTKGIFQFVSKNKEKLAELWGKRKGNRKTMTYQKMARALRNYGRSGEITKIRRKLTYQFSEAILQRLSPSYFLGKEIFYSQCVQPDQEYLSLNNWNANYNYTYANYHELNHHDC
# Procedure, shortened: as §1
# ELF4 = ELF4 (Homo sapiens, UniProt Q99607 1-663); conditions: protein: recombinant; tags: N-terminal GST; dsDNA, one strand shown
# Procedure, shortened: as §1
# ELK4 = molecular target: T9, ELK4 (Homo sapiens, UniProt P28324-2 1-405); conditions: protein: recombinant; tags: N-terminal GST; dsDNA, one strand shown
# T9 sequence: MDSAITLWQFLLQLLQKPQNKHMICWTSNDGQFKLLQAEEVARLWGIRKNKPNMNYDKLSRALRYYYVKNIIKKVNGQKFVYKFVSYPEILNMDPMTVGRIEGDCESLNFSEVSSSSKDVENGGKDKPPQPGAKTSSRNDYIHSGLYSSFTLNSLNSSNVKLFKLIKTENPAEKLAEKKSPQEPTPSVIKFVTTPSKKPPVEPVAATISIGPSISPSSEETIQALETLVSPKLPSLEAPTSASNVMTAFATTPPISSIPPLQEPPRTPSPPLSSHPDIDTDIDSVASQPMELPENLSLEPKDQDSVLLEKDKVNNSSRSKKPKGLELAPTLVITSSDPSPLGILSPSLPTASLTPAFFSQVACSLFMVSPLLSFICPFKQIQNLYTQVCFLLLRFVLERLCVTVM
# Procedure, shortened: as §1
# ETV2 = molecular target: T10, ETV2 (Homo sapiens, UniProt O00321 1-342); conditions: protein: recombinant; tags: N-terminal GST; dsDNA, one strand shown
# T10 sequence: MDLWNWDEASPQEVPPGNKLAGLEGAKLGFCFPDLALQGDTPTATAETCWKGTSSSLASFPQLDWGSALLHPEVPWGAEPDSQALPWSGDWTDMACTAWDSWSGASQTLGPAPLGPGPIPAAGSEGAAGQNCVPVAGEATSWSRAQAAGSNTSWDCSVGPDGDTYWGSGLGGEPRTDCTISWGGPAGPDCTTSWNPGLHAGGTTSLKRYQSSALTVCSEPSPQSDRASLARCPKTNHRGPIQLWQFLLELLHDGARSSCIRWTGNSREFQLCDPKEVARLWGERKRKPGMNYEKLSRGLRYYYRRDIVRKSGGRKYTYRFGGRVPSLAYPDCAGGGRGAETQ
# Procedure, shortened: as §1
# ELF3 = molecular target: T11, ELF3 (Homo sapiens, UniProt P78545 1-371); conditions: protein: recombinant; tags: N-terminal GST; dsDNA, one strand shown
# T11 sequence: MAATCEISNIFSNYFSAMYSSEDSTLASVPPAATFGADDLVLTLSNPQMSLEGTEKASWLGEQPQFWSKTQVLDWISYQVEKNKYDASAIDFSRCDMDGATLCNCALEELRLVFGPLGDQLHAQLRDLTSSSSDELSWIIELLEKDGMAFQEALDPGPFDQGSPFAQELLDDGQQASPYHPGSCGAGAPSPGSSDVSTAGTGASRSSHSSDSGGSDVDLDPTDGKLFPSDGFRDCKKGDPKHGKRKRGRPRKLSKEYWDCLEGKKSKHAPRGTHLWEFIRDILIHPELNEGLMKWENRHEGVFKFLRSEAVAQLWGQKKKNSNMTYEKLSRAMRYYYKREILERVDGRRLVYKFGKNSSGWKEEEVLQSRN
# Procedure, shortened: as §1
# CRX = CRX (Homo sapiens, UniProt O43186 1-299); conditions: protein: recombinant; tags: N-terminal GST; dsDNA, one strand shown
# Procedure, shortened: as §1
# ETV1 = ETV1 (Homo sapiens, UniProt P50549 1-477); conditions: protein: recombinant; tags: N-terminal GST; dsDNA, one strand shown
# Procedure, shortened: as §1
# ELF4, sequence (Q99607 whole entry): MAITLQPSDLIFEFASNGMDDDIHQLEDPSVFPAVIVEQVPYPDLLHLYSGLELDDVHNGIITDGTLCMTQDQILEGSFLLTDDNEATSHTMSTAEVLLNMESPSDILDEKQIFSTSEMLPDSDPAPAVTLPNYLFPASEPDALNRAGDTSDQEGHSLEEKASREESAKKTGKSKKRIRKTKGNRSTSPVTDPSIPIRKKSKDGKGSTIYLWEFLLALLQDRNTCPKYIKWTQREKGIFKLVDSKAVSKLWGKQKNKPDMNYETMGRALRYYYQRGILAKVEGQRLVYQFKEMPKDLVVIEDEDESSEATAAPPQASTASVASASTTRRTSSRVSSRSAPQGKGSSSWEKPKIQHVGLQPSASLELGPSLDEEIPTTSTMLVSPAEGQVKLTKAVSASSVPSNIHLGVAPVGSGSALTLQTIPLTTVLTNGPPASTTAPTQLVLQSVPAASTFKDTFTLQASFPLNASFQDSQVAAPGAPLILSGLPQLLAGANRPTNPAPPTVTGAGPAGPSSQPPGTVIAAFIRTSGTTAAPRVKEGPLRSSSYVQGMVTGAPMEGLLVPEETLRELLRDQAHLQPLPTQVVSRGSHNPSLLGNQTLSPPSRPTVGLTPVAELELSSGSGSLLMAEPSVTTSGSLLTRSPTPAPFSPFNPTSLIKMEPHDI
# HSF1, sequence (Q00613 whole entry): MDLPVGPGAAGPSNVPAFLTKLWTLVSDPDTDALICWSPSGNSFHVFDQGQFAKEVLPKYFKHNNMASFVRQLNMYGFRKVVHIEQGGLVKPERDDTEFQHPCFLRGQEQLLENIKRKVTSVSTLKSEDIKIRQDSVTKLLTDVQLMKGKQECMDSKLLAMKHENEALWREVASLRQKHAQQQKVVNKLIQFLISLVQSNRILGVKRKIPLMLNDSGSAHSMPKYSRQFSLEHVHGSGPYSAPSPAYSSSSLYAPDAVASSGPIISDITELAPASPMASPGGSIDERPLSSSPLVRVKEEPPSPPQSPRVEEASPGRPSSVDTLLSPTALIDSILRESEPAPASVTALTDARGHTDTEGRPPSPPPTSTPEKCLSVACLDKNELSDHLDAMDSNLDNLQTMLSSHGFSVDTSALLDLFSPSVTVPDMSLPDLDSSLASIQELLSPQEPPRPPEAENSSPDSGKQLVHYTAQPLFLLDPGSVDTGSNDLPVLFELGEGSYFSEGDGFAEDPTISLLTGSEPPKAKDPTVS
# ELF1, sequence (P32519 whole entry): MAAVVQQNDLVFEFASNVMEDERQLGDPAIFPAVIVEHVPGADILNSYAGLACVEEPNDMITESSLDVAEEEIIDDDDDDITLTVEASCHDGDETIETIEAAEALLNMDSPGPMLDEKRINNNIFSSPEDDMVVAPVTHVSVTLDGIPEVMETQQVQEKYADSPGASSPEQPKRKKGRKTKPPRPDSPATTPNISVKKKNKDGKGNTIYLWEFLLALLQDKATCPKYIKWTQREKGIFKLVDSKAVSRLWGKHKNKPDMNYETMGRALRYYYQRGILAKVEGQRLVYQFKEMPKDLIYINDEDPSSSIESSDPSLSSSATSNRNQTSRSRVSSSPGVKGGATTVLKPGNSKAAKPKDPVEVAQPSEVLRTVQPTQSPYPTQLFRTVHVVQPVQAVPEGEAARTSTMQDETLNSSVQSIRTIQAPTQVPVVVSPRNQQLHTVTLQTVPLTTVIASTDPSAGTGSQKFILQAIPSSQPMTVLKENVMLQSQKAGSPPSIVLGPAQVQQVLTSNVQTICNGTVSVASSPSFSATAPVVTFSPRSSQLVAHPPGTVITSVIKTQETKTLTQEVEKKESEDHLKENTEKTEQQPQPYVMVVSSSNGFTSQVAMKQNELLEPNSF
# SPIB, sequence (Q01892 whole entry): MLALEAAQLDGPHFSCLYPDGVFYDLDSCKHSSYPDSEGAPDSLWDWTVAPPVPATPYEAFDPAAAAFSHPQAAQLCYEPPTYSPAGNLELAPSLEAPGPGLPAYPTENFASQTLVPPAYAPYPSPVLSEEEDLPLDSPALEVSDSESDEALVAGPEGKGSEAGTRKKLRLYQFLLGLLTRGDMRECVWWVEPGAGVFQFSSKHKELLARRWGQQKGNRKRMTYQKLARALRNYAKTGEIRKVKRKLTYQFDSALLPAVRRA
# ETV1, sequence (P50549 whole entry): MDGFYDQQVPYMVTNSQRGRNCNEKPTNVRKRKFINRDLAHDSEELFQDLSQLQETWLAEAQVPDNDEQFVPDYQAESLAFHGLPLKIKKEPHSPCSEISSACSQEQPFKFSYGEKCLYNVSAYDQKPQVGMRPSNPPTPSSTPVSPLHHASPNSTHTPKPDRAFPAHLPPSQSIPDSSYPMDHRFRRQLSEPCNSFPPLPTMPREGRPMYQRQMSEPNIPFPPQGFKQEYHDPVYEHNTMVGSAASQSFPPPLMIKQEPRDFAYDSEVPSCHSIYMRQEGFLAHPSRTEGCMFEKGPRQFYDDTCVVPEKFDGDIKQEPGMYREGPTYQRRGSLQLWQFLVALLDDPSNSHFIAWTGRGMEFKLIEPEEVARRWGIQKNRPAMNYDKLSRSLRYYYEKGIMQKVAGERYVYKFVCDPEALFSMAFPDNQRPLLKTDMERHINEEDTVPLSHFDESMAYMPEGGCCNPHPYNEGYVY
# ETV5, sequence (P41161 whole entry): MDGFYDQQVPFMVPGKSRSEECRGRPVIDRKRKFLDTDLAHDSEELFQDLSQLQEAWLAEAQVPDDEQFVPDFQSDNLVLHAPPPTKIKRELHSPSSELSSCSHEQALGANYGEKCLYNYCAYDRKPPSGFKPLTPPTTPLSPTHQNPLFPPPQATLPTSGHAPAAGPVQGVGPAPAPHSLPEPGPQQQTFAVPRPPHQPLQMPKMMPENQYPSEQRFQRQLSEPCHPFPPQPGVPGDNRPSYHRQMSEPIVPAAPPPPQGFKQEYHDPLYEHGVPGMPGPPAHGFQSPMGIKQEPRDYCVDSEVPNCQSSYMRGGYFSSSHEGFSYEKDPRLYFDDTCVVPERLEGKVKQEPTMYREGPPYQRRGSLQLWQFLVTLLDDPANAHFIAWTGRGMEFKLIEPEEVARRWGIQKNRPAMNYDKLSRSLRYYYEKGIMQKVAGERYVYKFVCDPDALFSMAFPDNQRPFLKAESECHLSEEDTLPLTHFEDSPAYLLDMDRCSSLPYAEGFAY
# CRX, sequence (O43186 whole entry): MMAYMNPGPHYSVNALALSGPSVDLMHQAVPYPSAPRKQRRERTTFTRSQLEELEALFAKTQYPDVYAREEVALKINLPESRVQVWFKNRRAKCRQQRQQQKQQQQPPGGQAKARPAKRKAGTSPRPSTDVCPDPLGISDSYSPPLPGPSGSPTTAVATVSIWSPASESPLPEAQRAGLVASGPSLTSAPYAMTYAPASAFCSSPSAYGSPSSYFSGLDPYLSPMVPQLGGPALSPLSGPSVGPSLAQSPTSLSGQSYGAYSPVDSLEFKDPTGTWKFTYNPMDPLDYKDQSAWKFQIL
sequence,measurement,setting,value
AGATCC,binding signal,FLI1,"1.05 fold enrichment (6-mer frequency, TF over GST control)"
same,binding signal,ELK1,"1.12 fold enrichment (6-mer frequency, TF over GST control)"
same,binding signal,GABPA,"1.09 fold enrichment (6-mer frequency, TF over GST control)"
same,binding signal,ERG,"1.15 fold enrichment (6-mer frequency, TF over GST control)"
same,binding signal,ELF1,"1.1 fold enrichment (6-mer frequency, TF over GST control)"
same,binding signal,EHF,"1.12 fold enrichment (6-mer frequency, TF over GST control)"
same,binding signal,SPI1,"1.03 fold enrichment (6-mer frequency, TF over GST control)"
same,binding signal,SPIB,"1.18 fold enrichment (6-mer frequency, TF over GST control)"
same,binding signal,ELK3,"1.1 fold enrichment (6-mer frequency, TF over GST control)"
same,binding signal,FEV,"1.14 fold enrichment (6-mer frequency, TF over GST control)"
same,binding signal,ETV5,"1.14 fold enrichment (6-mer frequency, TF over GST control)"
same,binding signal,HSF1,"1.11 fold enrichment (6-mer frequency, TF over GST control)"
same,binding signal,SPIC,"1.16 fold enrichment (6-mer frequency, TF over GST control)"
same,binding signal,ELF4,"1.14 fold enrichment (6-mer frequency, TF over GST control)"
same,binding signal,ELK4,"1.17 fold enrichment (6-mer frequency, TF over GST control)"
same,binding signal,ETV2,"1.06 fold enrichment (6-mer frequency, TF over GST control)"
same,binding signal,ELF3,"1.06 fold enrichment (6-mer frequency, TF over GST control)"
same,binding signal,CRX,"1.11 fold enrichment (6-mer frequency, TF over GST control)"
same,binding signal,ETV1,"1.14 fold enrichment (6-mer frequency, TF over GST control)"
